Reference: paper PMC5540273 (PLoS ONE, 2017)

Legend:
Details in all cases: concentration: 1 μM, replicates: in singlicate; n = 1
EPHB6 = test system: EPHB6
ERBB2 = test system: ERBB2
ERBB3 = test system: ERBB3
ERBB4 = test system: ERBB4
ERK1 = test system: T1, ERK1
T1 construct: gene MAPK3

ERK2 = test system: T2, ERK2
T2 construct: gene MAPK1

ERK3 = test system: T3, ERK3
T3 construct: gene MAPK6

ERK4 = test system: T4, ERK4
T4 construct: gene MAPK4

ERK5 = test system: T5, ERK5
T5 construct: gene MAPK7

ERK8 = test system: T6, ERK8
T6 construct: gene MAPK15

ERN1 = test system: ERN1
FAK = test system: T7, FAK
T7 construct: gene PTK2

FER = test system: FER
FES = test system: FES
FGFR1 = test system: FGFR1
FGFR2 = test system: FGFR2
FGFR3 = test system: FGFR3
FGFR4 = test system: FGFR4
FGR = test system: FGR
FLT1 = test system: FLT1
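Also: KINOMEscan kinase panel screen.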

## O=C(NCCCN1CCOCC1)c1cccc(Nc2nccc(Nc3ccc(Oc4ccccc4)cc3)n2)c1 [GW663929]
EPHB6
  %Inh: 55%
ERBB2
  %Inh: 38%
ERBB3
  %Inh: 99.3%
ERBB4
  %Inh: 79%
ERK1
  %Inh: 0%
ERK2
  %Inh: 0%
ERK3
  %Inh: 0%
ERK4
  %Inh: 34%
ERK5
  %Inh: 27%
ERK8
  %Inh: 0%
ERN1
  %Inh: 21%
FAK
  %Inh: 0%
FER
  %Inh: 19%
FES
  %Inh: 16%
FGFR1
  %Inh: 0%
FGFR2
  %Inh: 0%
FGFR3
  %Inh: 30%
FGFR4
  %Inh: 54%
FGR
  %Inh: 93.4%
FLT1
  %Inh: 30%

## Cc1nnc(-c2ccc(C)c(-c3ccc(C(=O)Nc4ccc(NS(C)(=O)=O)cc4)cc3)c2)o1 [GW702865]
EPHB6
  %Inh: 10%
ERBB2
  %Inh: 33%
ERBB3
  %Inh: 20%
ERBB4
  %Inh: 8%
ERK1
  %Inh: 10%
ERK2
  %Inh: 0%
ERK3
  %Inh: 0%
ERK4
  %Inh: 0%
ERK5
  %Inh: 0%
ERK8
  %Inh: 0%
ERN1
  %Inh: 0%
FAK
  %Inh: 0%
FER
  %Inh: 4%
FES
  %Inh: 0%
FGFR1
  %Inh: 0%
FGFR2
  %Inh: 0%
FGFR3
  %Inh: 11%
FGFR4
  %Inh: 0%
FGR
  %Inh: 24%
FLT1
  %Inh: 25%

## Cc1c2ccc(N(C)c3ccnc(Nc4cccc(S(N)(=O)=O)c4)n3)cc2nn1Cc1ccccc1.Cl.Cl [GW787226]
EPHB6
  %Inh: 98.9%
ERBB2
  %Inh: 0%
ERBB3
  %Inh: 0%
ERBB4
  %Inh: 0%
ERK1
  %Inh: 0%
ERK2
  %Inh: 0%
ERK3
  %Inh: 0%
ERK4
  %Inh: 0%
ERK5
  %Inh: 12%
ERK8
  %Inh: 3%
ERN1
  %Inh: 0%
FAK
  %Inh: 0%
FER
  %Inh: 63%
FES
  %Inh: 36%
FGFR1
  %Inh: 65%
FGFR2
  %Inh: 85%
FGFR3
  %Inh: 59%
FGFR4
  %Inh: 19%
FGR
  %Inh: 57%
FLT1
  %Inh: 98.9%

## Cc1nnc(-c2ccc3occ(-c4ccc(C(C)O)cc4)c3c2)o1 (centres unmarked)
EPHB6
  %Inh: 15%
ERBB2
  %Inh: 0%
ERBB3
  %Inh: 9%
ERBB4
  %Inh: 0%
ERK1
  %Inh: 0%
ERK2
  %Inh: 0%
ERK3
  %Inh: 15%
ERK4
  %Inh: 10%
ERK5
  %Inh: 7%
ERK8
  %Inh: 31%
ERN1
  %Inh: 0%
FAK
  %Inh: 0%
FER
  %Inh: 0%
FES
  %Inh: 17%
FGFR1
  %Inh: 0%
FGFR2
  %Inh: 16%
FGFR3
  %Inh: 22%
FGFR4
  %Inh: 19%
FGR
  %Inh: 11%
FLT1
  %Inh: 16%

## COc1ccc(S(=O)(=O)NC2CCN(c3cc(C)nc(Nc4cccc(C#N)c4)n3)CC2)cc1.O=C(O)C(F)(F)F [GSK1653539]
EPHB6
  %Inh: 14%
ERBB2
  %Inh: 0%
ERBB3
  %Inh: 0%
ERBB4
  %Inh: 0%
ERK1
  %Inh: 0%
ERK2
  %Inh: 0%
ERK3
  %Inh: 13%
ERK4
  %Inh: 0%
ERK5
  %Inh: 0%
ERK8
  %Inh: 0%
ERN1
  %Inh: 4%
FAK
  %Inh: 0%
FER
  %Inh: 23%
FES
  %Inh: 12%
FGFR1
  %Inh: 0%
FGFR2
  %Inh: 0%
FGFR3
  %Inh: 21%
FGFR4
  %Inh: 0%
FGR
  %Inh: 33%
FLT1
  %Inh: 12%

## Cc1nnc(-c2ccc3ncc(-c4ccc(S(C)=O)cc4)n3c2)o1 (centres unmarked)
EPHB6
  %Inh: 13%
ERBB2
  %Inh: 65%
ERBB3
  %Inh: 3%
ERBB4
  %Inh: 0%
ERK1
  %Inh: 0%
ERK2
  %Inh: 0%
ERK3
  %Inh: 0%
ERK4
  %Inh: 0%
ERK5
  %Inh: 0%
ERK8
  %Inh: 0%
ERN1
  %Inh: 10%
FAK
  %Inh: 0%
FER
  %Inh: 0%
FES
  %Inh: 4%
FGFR1
  %Inh: 0%
FGFR2
  %Inh: 0%
FGFR3
  %Inh: 0%
FGFR4
  %Inh: 0%
FGR
  %Inh: 0%
FLT1
  %Inh: 0%

## COc1cc2c(cc1OC[C@@H](O)CO)ncc1c3ccc(C#N)cc3[nH]c21
EPHB6
  %Inh: 44%
ERBB2
  %Inh: 22%
ERBB3
  %Inh: 2%
ERBB4
  %Inh: 0%
ERK1
  %Inh: 0%
ERK2
  %Inh: 15%
ERK3
  %Inh: 0%
ERK4
  %Inh: 7%
ERK5
  %Inh: 0%
ERK8
  %Inh: 33%
ERN1
  %Inh: 0%
FAK
  %Inh: 0%
FER
  %Inh: 0%
FES
  %Inh: 8%
FGFR1
  %Inh: 0%
FGFR2
  %Inh: 0%
FGFR3
  %Inh: 0%
FGFR4
  %Inh: 0%
FGR
  %Inh: 30%
FLT1
  %Inh: 0%

## NS(=O)(=O)c1cccc(-c2ccc3nccc(-c4cccc(S(N)(=O)=O)c4)c3c2)c1 [GW867253]
EPHB6
  %Inh: 0%
ERBB2
  %Inh: 11%
ERBB3
  %Inh: 0%
ERBB4
  %Inh: 7%
ERK1
  %Inh: 0%
ERK2
  %Inh: 0%
ERK3
  %Inh: 0%
ERK4
  %Inh: 0%
ERK5
  %Inh: 0%
ERK8
  %Inh: 1%
ERN1
  %Inh: 39%
FAK
  %Inh: 0%
FER
  %Inh: 0%
FES
  %Inh: 0%
FGFR1
  %Inh: 11%
FGFR2
  %Inh: 0%
FGFR3
  %Inh: 0%
FGFR4
  %Inh: 0%
FGR
  %Inh: 0%
FLT1
  %Inh: 0%

## Fc1ccc(-c2ncn(CCCN3CCOCC3)c2-c2cccnc2)cc1 [SB-211743]
EPHB6
  %Inh: 0%
ERBB2
  %Inh: 0%
ERBB3
  %Inh: 0%
ERBB4
  %Inh: 0%
ERK1
  %Inh: 0%
ERK2
  %Inh: 8%
ERK3
  %Inh: 0%
ERK4
  %Inh: 0%
ERK5
  %Inh: 0%
ERK8
  %Inh: 29%
ERN1
  %Inh: 18%
FAK
  %Inh: 0%
FER
  %Inh: 21%
FES
  %Inh: 0%
FGFR1
  %Inh: 0%
FGFR2
  %Inh: 0%
FGFR3
  %Inh: 2%
FGFR4
  %Inh: 0%
FGR
  %Inh: 0%
FLT1
  %Inh: 8%

## O=C1NC(=O)C(N2CCc3ccccc32)=C1c1cccc(Cl)c1 [SB-408010]
EPHB6
  %Inh: 0%
ERBB2
  %Inh: 0%
ERBB3
  %Inh: 0%
ERBB4
  %Inh: 0%
ERK1
  %Inh: 0%
ERK2
  %Inh: 12%
ERK3
  %Inh: 0%
ERK4
  %Inh: 0%
ERK5
  %Inh: 0%
ERK8
  %Inh: 9%
ERN1
  %Inh: 27%
FAK
  %Inh: 0%
FER
  %Inh: 0%
FES
  %Inh: 31%
FGFR1
  %Inh: 5%
FGFR2
  %Inh: 15%
FGFR3
  %Inh: 0%
FGFR4
  %Inh: 0%
FGR
  %Inh: 22%
FLT1
  %Inh: 11%
